According to PubChem BioAssay (NCATS):
Records with an inconclusive call do not appear. Calls of active or inactive are those of the source. Unless noted, calls come from the whole dose curve.

molecular target: Estrogen receptor (Homo sapiens) (UniProt P03372); experiment: qHTS assay for small molecule antagonists of estrogen receptor alpha signaling (AID 588513; active = well fitted curve in the direction sought with a large enough effect in the signal ratio, with a control signal flat, not every such curve was filed as active; the % refers to the signal ratio; note: % is set by controls: 0 for no effect and ±100 for the full control effect); conditions: ER-alpha-UAS-bla HEK293, beta-lactamase ratio, antagonist mode; series mostly up to 76.9 µM; activity, negative = inhibition: at the top concentration
Sequence (P03372 whole entry, looked up): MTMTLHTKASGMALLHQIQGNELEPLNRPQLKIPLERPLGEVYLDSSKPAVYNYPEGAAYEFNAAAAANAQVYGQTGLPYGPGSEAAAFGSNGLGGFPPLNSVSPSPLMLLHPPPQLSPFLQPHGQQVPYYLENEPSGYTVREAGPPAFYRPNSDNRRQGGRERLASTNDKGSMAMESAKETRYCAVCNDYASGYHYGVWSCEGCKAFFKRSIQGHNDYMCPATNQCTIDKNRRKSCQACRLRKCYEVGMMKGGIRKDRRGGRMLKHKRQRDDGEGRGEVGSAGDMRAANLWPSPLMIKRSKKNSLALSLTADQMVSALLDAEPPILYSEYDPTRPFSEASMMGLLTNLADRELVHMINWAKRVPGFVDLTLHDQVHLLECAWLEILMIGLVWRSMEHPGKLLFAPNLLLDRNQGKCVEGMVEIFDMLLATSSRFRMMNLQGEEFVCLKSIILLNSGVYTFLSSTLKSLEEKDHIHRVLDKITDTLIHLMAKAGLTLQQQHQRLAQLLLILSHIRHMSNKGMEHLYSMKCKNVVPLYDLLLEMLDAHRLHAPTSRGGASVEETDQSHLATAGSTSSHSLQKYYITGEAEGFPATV
Method in brief: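 Fluorescence from CCF4 substrate after 2 h at room temperature gave reporter activity; cells had been exposed to compound and 0.5nM 17-beta-estradiol for 18 h at 37 C. Hill-equation fitting yielded IC50 and maximal response.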

Row | Compound | activity, negative = inhibition | Potency
1 | O=S(=O)(c1ccc(O)cc1)c1ccc(O)cc1 | -10.4% (inactive) | 
2 | COc1ccc(O)c(C(C)(C)C)c1 | 9.39% (inactive) | 
3 | O=[N+]([O-])c1ccc(Oc2ccc(C(F)(F)F)cc2[N+](=O)[O-])cc1 | -12.5% (inactive) | 
4 | Cc1ccccc1C(=O)Nc1cccc(OC(C)C)c1 | -31.1% (inactive) | 
5 | CN(C)P(=O)(N(C)C)N(C)C | -37.4% (inactive) | 
6 | CCOc1ccc(C(C)(C)COCc2cccc(Oc3ccccc3)c2)cc1 | -31.3% (inactive) | 
7 | O=c1[nH]c2ccccc2c(=O)o1 | -7.34% (inactive) | 
8 | COc1ccc(C(O)(c2cncnc2)C2CC2)cc1 (stereo not drawn) | -8.98% (inactive) | 
9 | CN(C)c1nc(=O)n(C2CCCCC2)c(=O)n1C | -21.9% (inactive) | 
10 | C=CC1(C)OC(=O)N(c2cc(Cl)cc(Cl)c2)C1=O (stereo not drawn) | -8.79% (inactive) | 
11 | COC(=O)c1ccccc1CS(=O)(=O)NC(=O)Nc1nc(OC)cc(OC)n1 | -12.2% (inactive) | 
12 | CCC[CH2][Sn]([CH2]CCC)([O]C(C)=O)[O]C(C)=O | 1.24% (inactive) | 
13 | O=P(O)(O)CCCl |  | inactive
14 | CCCCN(CC)C(=O)SCCC | -4.14% (inactive) | 
15 | NS(=O)(=O)C(F)(F)C(F)(F)C(F)(F)C(F)(F)C(F)(F)C(F)(F)C(F)(F)C(F)(F)F | -21.7% (inactive) | 
16 | CCOP(=O)(NC(C)C)Oc1ccc(S(C)=O)c(C)c1 (stereo not drawn) | -42% (inactive) | 
17 | COP(=S)(OC)Oc1nc(Cl)c(Cl)cc1Cl | -27.6% (inactive) | 
18 | CCOP(=O)(O)C(N)=O | -28.6% (inactive) | 
19 | COC(=O)c1ccccc1S(=O)(=O)NC(=O)N(C)c1nc(C)nc(OC)n1 | -23.9% (inactive) | 
20 | Clc1ccc(C(Cl)(Cl)Cl)cc1 | 2.99% (inactive) | 

Row | Compound | activity, negative = inhibition | Potency
21 | CCOC1Oc2ccc(OS(C)(=O)=O)cc2C1(C)C (stereo not drawn) | -12.5% (inactive) | 
22 | COCc1cnc(C2=NC(C)(C(C)C)C(=O)N2)c(C(=O)O)c1 (stereo not drawn) | -22.1% (inactive) | 
23 | Clc1ccc([C@]2(Cn3cncn3)C[C@H](Br)CO2)c(Cl)c1 | -2.33% (inactive) | 
24 | CCNc1nc(NC(C)(C)C)nc(SC)n1 | -16% (inactive) | 
25 | CCCCC(CC)COC(=O)Cl (stereo not drawn) | -10.6% (inactive) | 
26 | CC1CCCCC1NC(=O)Nc1ccccc1 (stereo not drawn) | -19.9% (inactive) | 
27 | CCOP(=S)(OCC)SCC(=O)NC(C)C | -17.6% (inactive) | 
28 | CCOc1nc(NC)nc(NC(=O)NS(=O)(=O)c2ccccc2C(=O)OC)n1 | -32.4% (inactive) | 
29 | C/C(=N\NC(=O)Nc1cc(F)cc(F)c1)c1ncccc1C(=O)O | 7.74% (inactive) | 
30 | C=CCC1=C(C)[C@@H](OC(=O)[C@@H]2[C@@H](C=C(C)C)C2(C)C)CC1=O | -28.3% (inactive) | 
31 | C=CC(=O)OCCCCCC(C)C | -9.87% (inactive) | 
32 | CCC(C)n1c(=O)[nH]c(C)c(Br)c1=O (stereo not drawn) | -24% (inactive) | 
33 | COP(=S)(OC)Oc1ccc([N+](=O)[O-])c(C)c1 | -27% (inactive) | 
34 | CCN(CC)C(=O)C(C)Oc1cccc2ccccc12 (stereo not drawn) | -44.4% (inactive) | 
35 | CCCCC(CC)C(=O)Cl (stereo not drawn) | 1.04% (inactive) | 
36 | CC(Oc1cc(Cl)c(Cl)cc1Cl)C(=O)O (stereo not drawn) | -7.19% (inactive) | 
37 | Cc1c(F)c(F)c(COC(=O)C2C(/C=C(\Cl)C(F)(F)F)C2(C)C)c(F)c1F (stereo not drawn) | -17.9% (inactive) | 
38 | Nc1ccc([N+](=O)[O-])cc1Cl | -10.4% (inactive) | 
39 | CNC(=O)Oc1ccc(N(C)C)c(C)c1 | -19.7% (inactive) | 

molecular target: Estrogen receptor (Homo sapiens) (UniProt P03372); experiment: qHTS assay for small molecule agonists of estrogen receptor alpha signaling (AID 588514); conditions: ER-alpha-UAS-bla HEK293, beta-lactamase ratio, 18 h; series mostly up to 76.8 µM; activation: at the top concentration; note: nearly all actives have a fitted effect of over 70% in size; note: potency is the fitted concentration of half-maximal effect;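 for activation: 0% = vehicle only and 100% = reference agonist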
Method in brief: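 Fluorescence from CCF4 cleavage reports ER-alpha-driven beta-lactamase expression in HEK 293 cells treated 18 hrs at 37 C. Data normalized to 17-beta-estradiol (20 nM) and DMSO, fitted to Hill equation.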

Row | Compound | Potency | activation
40 | O=S(=O)(c1ccc(O)cc1)c1ccc(O)cc1 | 14.1 µM (active) | 
41 | COc1ccc(O)c(C(C)(C)C)c1 |  | -1.81% (inactive)
42 | O=[N+]([O-])c1ccc(Oc2ccc(C(F)(F)F)cc2[N+](=O)[O-])cc1 |  | -6.22% (inactive)
43 | Cc1ccccc1C(=O)Nc1cccc(OC(C)C)c1 |  | -5.88% (inactive)
44 | CN(C)P(=O)(N(C)C)N(C)C |  | 0.94% (inactive)
45 | CCOc1ccc(C(C)(C)COCc2cccc(Oc3ccccc3)c2)cc1 |  | -4.94% (inactive)
46 | O=c1[nH]c2ccccc2c(=O)o1 |  | -1.12% (inactive)
47 | COc1ccc(C(O)(c2cncnc2)C2CC2)cc1 (stereo not drawn) |  | -1.76% (inactive)
48 | CN(C)c1nc(=O)n(C2CCCCC2)c(=O)n1C |  | -5.53% (inactive)
49 | C=CC1(C)OC(=O)N(c2cc(Cl)cc(Cl)c2)C1=O (stereo not drawn) |  | -1.35% (inactive)
50 | COC(=O)c1ccccc1CS(=O)(=O)NC(=O)Nc1nc(OC)cc(OC)n1 |  | 2.01% (inactive)
51 | CCC[CH2][Sn]([CH2]CCC)([O]C(C)=O)[O]C(C)=O | 0.794 µM (active) | 
52 | O=P(O)(O)CCCl | inactive | 
53 | CCCCN(CC)C(=O)SCCC |  | 3.44% (inactive)
54 | NS(=O)(=O)C(F)(F)C(F)(F)C(F)(F)C(F)(F)C(F)(F)C(F)(F)C(F)(F)C(F)(F)F |  | 16% (inactive)
55 | CCOP(=O)(NC(C)C)Oc1ccc(S(C)=O)c(C)c1 (stereo not drawn) |  | -1.84% (inactive)
56 | COP(=S)(OC)Oc1nc(Cl)c(Cl)cc1Cl |  | -4.11% (inactive)
57 | CCOP(=O)(O)C(N)=O |  | -1.08% (inactive)
58 | COC(=O)c1ccccc1S(=O)(=O)NC(=O)N(C)c1nc(C)nc(OC)n1 |  | 1.27% (inactive)
59 | Clc1ccc(C(Cl)(Cl)Cl)cc1 |  | 13.3% (inactive)

Row | Compound | Potency | activation
60 | CCOC1Oc2ccc(OS(C)(=O)=O)cc2C1(C)C (stereo not drawn) |  | 4.77% (inactive)
61 | COCc1cnc(C2=NC(C)(C(C)C)C(=O)N2)c(C(=O)O)c1 (stereo not drawn) |  | 1.33% (inactive)
62 | Clc1ccc([C@]2(Cn3cncn3)C[C@H](Br)CO2)c(Cl)c1 | inactive | 
63 | CCNc1nc(NC(C)(C)C)nc(SC)n1 |  | -1.98% (inactive)
64 | CCCCC(CC)COC(=O)Cl (stereo not drawn) |  | 4.27% (inactive)
65 | CC1CCCCC1NC(=O)Nc1ccccc1 (stereo not drawn) |  | -8.18% (inactive)
66 | CCOP(=S)(OCC)SCC(=O)NC(C)C |  | -1.86% (inactive)
67 | CCOc1nc(NC)nc(NC(=O)NS(=O)(=O)c2ccccc2C(=O)OC)n1 |  | -15.3% (inactive)
68 | C/C(=N\NC(=O)Nc1cc(F)cc(F)c1)c1ncccc1C(=O)O |  | 2.01% (inactive)
69 | C=CCC1=C(C)[C@@H](OC(=O)[C@@H]2[C@@H](C=C(C)C)C2(C)C)CC1=O |  | -3.28% (inactive)
70 | C=CC(=O)OCCCCCC(C)C |  | 7.53% (inactive)
71 | CCC(C)n1c(=O)[nH]c(C)c(Br)c1=O (stereo not drawn) |  | 0.677% (inactive)
72 | COP(=S)(OC)Oc1ccc([N+](=O)[O-])c(C)c1 |  | 15.2% (inactive)
73 | CCN(CC)C(=O)C(C)Oc1cccc2ccccc12 (stereo not drawn) |  | -2.73% (inactive)
74 | CCCCC(CC)C(=O)Cl (stereo not drawn) |  | -0.466% (inactive)
75 | CC(Oc1cc(Cl)c(Cl)cc1Cl)C(=O)O (stereo not drawn) |  | -0.887% (inactive)
76 | Cc1c(F)c(F)c(COC(=O)C2C(/C=C(\Cl)C(F)(F)F)C2(C)C)c(F)c1F (stereo not drawn) |  | 5.5% (inactive)
77 | Nc1ccc([N+](=O)[O-])cc1Cl |  | -0.279% (inactive)
78 | CNC(=O)Oc1ccc(N(C)C)c(C)c1 |  | 3.73% (inactive)
